Results published in PubChem BioAssay (NCATS).
Inconclusive results are not listed. Calls of active or inactive are those of the source. The call rests on the fitted dose curve; in most records, active means well fitted curve in the direction sought with a large enough effect; inconclusive means small, poorly fitted or top-dose-only effect, or another doubt; inactive means no such curve, though single readings can be large; an effect the other way counts as inactive or inconclusive.

What was measured:
NIH3T3 = assay: qHTS assay to identify novel small-molecules to repurpose for Merkel cell carcinoma treatment (AID 1296009); conditions: MCC and control cell lines, CellTiter-Glo viability, 72 h; at 44.8 µM (top of the series) unless noted; further: nearly all actives have a fitted effect of over 60% in size
How it was run: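 Cells were incubated with compound for 72 hr at 37 degree celsius before CellTiter-Glo addition. Luminescence was normalized with no-cell wells as full cytotoxicity and DMSO as baseline.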

C33A = assay: Primary qHTS to identify gynecologic anti-cancer compounds using libraries of approved drugs and bioactive compounds (AID 1345084); conditions: Gynecologic cancer cell panel viability, ATPlite luminescence, 48 h; series mostly up to 57.5 µM; further: on the % scale 0 is the no-effect control and ±100 the full control effect; nearly all actives have a fitted effect of over 55% in size
How it was run: (§1)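 Cells, 1,000 per well, were allowed to settle for 16 h at 37 C before compound addition. Five concentrations were tested for 48 h, and viability was read by ATPlite luminescence after 15 min at room temperature.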

CAOV3 = assay: as above; conditions: Gynecologic cancer cell panel viability, ATPlite luminescence, 48 h; series mostly up to 57.5 µM
How it was run: as §1

CASKI = assay: as above; conditions: Gynecologic cancer cell panel viability, ATPlite luminescence, 48 h; series mostly up to 57.5 µM
How it was run: as §1

Es-2 = assay: as above; conditions: Gynecologic cancer cell panel viability, ATPlite luminescence, 48 h; series mostly up to 57.5 µM
How it was run: as §1

HeLa = assay: as above; conditions: Gynecologic cancer cell panel viability, ATPlite luminescence, 48 h; series mostly up to 57.5 µM
How it was run: as §1

Hek293T = assay: as above; conditions: Gynecologic cancer cell panel viability, ATPlite luminescence, 48 h, control line for the selectivity index; series mostly up to 57.5 µM
How it was run: as §1

JEG-3 = assay: as above; conditions: Gynecologic cancer cell panel viability, ATPlite luminescence, 48 h; series mostly up to 57.5 µM
How it was run: as §1

OV90 = assay: as above; conditions: Gynecologic cancer cell panel viability, ATPlite luminescence, 48 h; series mostly up to 57.5 µM
How it was run: as §1

PA-1 = assay: as above; conditions: Gynecologic cancer cell panel viability, ATPlite luminescence, 48 h; series mostly up to 57.5 µM
How it was run: as §1

SKOV3 = assay: as above; conditions: Gynecologic cancer cell panel viability, ATPlite luminescence, 48 h; series mostly up to 57.5 µM
How it was run: as §1

Tov-21-G = assay: as above; conditions: Gynecologic cancer cell panel viability, ATPlite luminescence, 48 h; series mostly up to 57.5 µM
How it was run: as §1

Tov112D = assay: as above; conditions: Gynecologic cancer cell panel viability, ATPlite luminescence, 48 h; series mostly up to 57.5 µM
How it was run: as §1

C=C1CCC2C(C)(C(=O)O)CCCC2(C)C1CC/C(C)=C\CO (stereo not drawn)
inactive: outcome (NIH3T3) | Potency (C33A) | Potency (CAOV3) | outcome (CASKI) | Potency (Es-2) | Potency (HeLa) | Potency (Hek293T) | Potency (JEG-3) | Potency (OV90) | Potency (PA-1) | Potency (SKOV3) | Potency (Tov-21-G) | Potency (Tov112D)

COC1OC(OC)C(O)(CCC2(C)C(C)CCC3(C)C2CC(O)C(O)C32CO2)C1O (stereo not drawn)
inactive: outcome (NIH3T3) inactive [at 17.4 µM] | Potency (C33A) | Potency (CAOV3) | outcome (CASKI) | Potency (Es-2) | Potency (HeLa) | Potency (Hek293T) | Potency (JEG-3) | Potency (OV90) | Potency (PA-1) | Potency (SKOV3) | Potency (Tov-21-G) | Potency (Tov112D)

C/C=C1\[C@H](O[C@@H]2O[C@H](CO)[C@@H](O)[C@H](O)[C@H]2O)OC=C(C(=O)O)[C@H]1CC(=O)OCCc1ccc(O)cc1
inactive: outcome (NIH3T3) inactive [at 17.4 µM] | Potency (C33A) | Potency (CAOV3) | outcome (CASKI) | Potency (Es-2) | Potency (HeLa) | Potency (Hek293T) | Potency (JEG-3) | Potency (OV90) | Potency (PA-1) | Potency (SKOV3) | Potency (Tov-21-G) | Potency (Tov112D)

CC(=O)OC1C(CO)OC(O[C@H]2[C@H](OC(=O)[C@]34CCC(C)(C)C[C@H]3C3=CCC5[C@@]6(C)CC[C@H](O[C@@H]7O[C@H](C(=O)O)[C@@H](O)[C@H](O[C@@H]8OC[C@@H](O)[C@H](O)[C@H]8O)[C@H]7O[C@@H]7O[C@H](CO)[C@H](O)[C@H](O)[C@H]7O)[C@@](C)(C=O)C6CC[C@@]5(C)[C@]3(C)C[C@H]4O)O[C@H](C)[C@H](OC3OC(C)C(OC4OCC(O)C(O)C4O)C(O)C3O)[C@@H]2O)C(O)C1O (stereo partly drawn)
inactive: outcome (NIH3T3) inactive [at 9.27 µM] | activity change, negative = cytotoxicity (C33A) 12.2% [at 6.55 µM] | activity change, negative = cytotoxicity (CAOV3) -15% [at 6.55 µM] | activity change, negative = cytotoxicity (CASKI) 7.74% [at 6.55 µM] | activity change, negative = cytotoxicity (Es-2) -0.286% [at 6.55 µM] | activity change, negative = cytotoxicity (HeLa) -1.51% [at 6.55 µM] | activity change, negative = cytotoxicity (Hek293T) 1.03% [at 6.55 µM] | activity change, negative = cytotoxicity (JEG-3) 3.7% [at 6.55 µM] | activity change, negative = cytotoxicity (OV90) -0.616% [at 6.55 µM] | activity change, negative = cytotoxicity (PA-1) 13.7% [at 6.55 µM] | activity change, negative = cytotoxicity (SKOV3) 33.2% [at 6.55 µM] | activity change, negative = cytotoxicity (Tov-21-G) 2.01% [at 6.55 µM] | activity change, negative = cytotoxicity (Tov112D) 5.09% [at 6.55 µM]

O=C(O)CCc1c(C(=O)O)[nH]c2cc(Cl)cc(Cl)c12
inactive: outcome (NIH3T3) inactive [at 17.4 µM] | Potency (C33A) | Potency (CAOV3) | outcome (CASKI) | Potency (Es-2) | Potency (HeLa) | Potency (Hek293T) | Potency (JEG-3) | Potency (OV90) | Potency (PA-1) | Potency (SKOV3) | Potency (Tov-21-G) | Potency (Tov112D)

CC(C)(OC1OC(CO)C(O)C(O)C1O)C1CCC(O)(CO)C2CC(=O)C(C)(O)C2C1 (stereo not drawn)
inactive: outcome (NIH3T3) inactive [at 17.4 µM] | Potency (C33A) | Potency (CAOV3) | outcome (CASKI) | Potency (Es-2) | Potency (HeLa) | Potency (Hek293T) | Potency (JEG-3) | Potency (OV90) | Potency (PA-1) | Potency (SKOV3) | Potency (Tov-21-G) | Potency (Tov112D)

C/C=C/C=C/C1=C2C(=O)C3(C)C4C(C(=O)CC(O)/C=C/C)=C(O1)C1(C)C2C2(C)OC1(O)C4(C)OC23O (stereo not drawn)
inactive: outcome (NIH3T3) inactive [at 17.4 µM] | Potency (C33A) | Potency (CAOV3) | outcome (CASKI) | Potency (Es-2) | Potency (HeLa) | Potency (Hek293T) | Potency (JEG-3) | Potency (OV90) | Potency (PA-1) | Potency (SKOV3) | Potency (Tov-21-G) | Potency (Tov112D)

CC1(C)CC[C@]2(C(=O)O)CC[C@]3(C)C(=CCC4[C@@]5(C)CC[C@H](O[C@@H]6O[C@H](C(=O)O)[C@@H](O)[C@H](O)[C@H]6O)C(C)(C)C5CC[C@]43C)C2C1 (stereo partly drawn)
inactive: outcome (NIH3T3) inactive [at 17.4 µM] | Potency (C33A) | Potency (CAOV3) | outcome (CASKI) | Potency (Es-2) | Potency (HeLa) | Potency (Hek293T) | Potency (JEG-3) | Potency (OV90) | Potency (PA-1) | Potency (SKOV3) | Potency (Tov-21-G) | Potency (Tov112D)

CNc1nc(Cc2ccccc2)nc2c1CCNC[C@@H]2C
inactive: outcome (NIH3T3) | Potency (C33A) | Potency (CAOV3) | outcome (CASKI) | Potency (Es-2) | Potency (HeLa) | Potency (Hek293T) | Potency (JEG-3) | Potency (OV90) | Potency (PA-1) | Potency (SKOV3) | Potency (Tov-21-G) | Potency (Tov112D)

O=C(OCc1ccccc1O[C@@H]1O[C@H](CO)[C@@H](O)[C@H](O)[C@H]1O)C1(O)C=CCCC1O (stereo partly drawn)
inactive: outcome (NIH3T3) inactive [at 17.4 µM] | Potency (C33A) | Potency (CAOV3) | outcome (CASKI) | Potency (Es-2) | Potency (HeLa) | Potency (Hek293T) | Potency (JEG-3) | Potency (OV90) | Potency (PA-1) | Potency (SKOV3) | Potency (Tov-21-G) | Potency (Tov112D)

CC1=CCC[C@@H]2[C@](CCc3ccoc3)(C(=O)O)[C@H](C)CC[C@@]12C
inactive: outcome (NIH3T3) | Potency (C33A) | Potency (CAOV3) | outcome (CASKI) | Potency (Es-2) | Potency (HeLa) | Potency (Hek293T) | Potency (JEG-3) | Potency (OV90) | Potency (PA-1) | Potency (SKOV3) | Potency (Tov-21-G) | Potency (Tov112D)
